We go through twelve compounds from PubChem BioAssay (NCATS).

Each structure is given as a SMILES string. Inconclusive results are not listed. The source made the active and inactive calls. The call rests on the fitted dose curve; in most records, active means well fitted cell-killing curve with a large enough effect; inconclusive means small, poorly fitted or top-dose-only effect; inactive means flat fitted curve, though single readings scatter.
Potency means the concentration at half of the fitted maximal effect.

The nature of this experiment: Cell Viability - LYMP2-009 (AID 968). Further: nearly all actives have a fitted effect of over 55% in size.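 On activity change, negative = viability loss: 0% = DMSO alone and the full-kill end = tetraoctylammonium bromide at 92 µM.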 The settings on record: LYMP2-009 lymphoblastoid cell viability; series mostly up to 92.2 µM; activity change, negative = viability loss: at the top concentration. The source says: NIH Chemical Genomics Center [NCGC]
NIH Molecular Libraries Screening Centers Network [MLSCN]
National Institutes of Environmental Health Sciences [NIEHS]
National Toxicology Program [NTP]
We have developed a 1536-well cell-based assay for quantitative high throughput screening (qHTS) against a number of cell lines to determine in vitro cytotoxicity of small molecules. This particular assay uses a human lymphoblastoid cell line (LYMP2-009) purchased from Coriell Institute for Medical Research.
NCGC Assay Protocol Summary:
The CellTiter-Glo luminescent cell viability assay (Promega) is a homogeneous method to measure the number of viable cells in culture. The end point readout of this assay is based on quantitation of intracellular ATP, an indicator of metabolic activity, using the luciferase reaction. Luciferase catalyzes the oxidation of beetle Luciferin to oxyluciferin and light in the presence of ATP. The luminescent signal is proportional to amount of ATP present.
Using the CellTiter-Glo luminescent cell viability assay, the amount of cellular ATP was measured in the lymphoblastoid cell line with complete culture medium following compound treatment for 24 hours. The assay was performed in opaque white Kalypsys 1536-well plates. In the screen, tetraoctylammonium bromide was used as positive control. Library compounds were measured for their ability to cause acute toxicity in the cell line, as reflected by a decrease in intracellular ATP levels, in a concentration-dependent manner. […] AC50 values were determined from concentration-response data modeled with the standard Hill equation.
qHTS protocol for CellTiter Glo lymphoblastoid cellular assay
[Step] [Parameter] [Value] [Description]
1. Reagent; 5 uL; 2500 lymphoblastoid cells/well
2. Time; 5 hr; 37 C incubation
4. Controls; 23 nL; Tetraoctylammonium bromide 6.4pM to 92 uM
5. Time; 24 hr; 37 C incubation
6. Reagent; 5 uL; CellTiter Glo reagent
7. Time; 30 min; Room Temperature
8. Detection; Luminescence; Viewlux plate reader
Keywords: cell viability, cytotoxicity, lymphoblastoid cell line, luminescence, NTPHTS, NTPHTS_NCGC, NIEHS, DSSTox, MLSMR, MLSCN, NIH Roadmap, qHTS, NCGC
For `O=C1NC(=O)C(c2ccccc2)(c2ccccc2)N1`, the “activity change, negative = viability loss” value was -6.04% (inactive).
Turning to `CN(C)CCC(c1ccccc1)c1ccccn1` (configuration not stated), the “activity change, negative = viability loss” value is -12.9% (inactive).
On to `O=C(O)Cc1cccc2ccccc12`, for which the “activity change, negative = viability loss” value is 2.3% (inactive).
In the case of `O=c1[nH]cnc2c1ncn2[C@H]1CC[C@@H](CO)O1`, the “activity change, negative = viability loss” value was -2.09% (inactive).
Still for that read-out and setting: under `CCn1cc(C(=O)O)c(=O)c2ccc(C)nc21` stands -9.72% (inactive); under `O=c1c(O)c(-c2ccc(O)cc2)oc2cc(O)cc(O)c12`, -18.7% (inactive).
Take `CC/C(=C(\c1ccccc1)c1ccc(OCCN(C)C)cc1)c1ccccc1`: the Potency is 50.1 µM (active).
Take `CC(=O)O[C@]1(C(C)=O)CC[C@H]2[C@@H]3C=C(Cl)C4=CC(=O)[C@@H]5C[C@@H]5[C@]4(C)[C@H]3CC[C@@]21C`: the “activity change, negative = viability loss” value is -21.7% (inactive).
The same measure, in the same setting: under `O=c1c(-c2ccc(O)cc2)coc2cc(O)ccc12` stands -16.3% (inactive); under `CCCNC(=O)NS(=O)(=O)c1ccc(Cl)cc1`, -10.6% (inactive); under `CCCCC1C(=O)N(c2ccccc2)N(c2ccccc2)C1=O`, -4.35% (inactive).
`CC(=O)c1ccc(S(=O)(=O)NC(=O)NC2CCCCC2)cc1`: the “activity change, negative = viability loss” value is -0.855% (inactive).
